# Screening results as filed in PubChem.
# CYP2C9 inh: blocks human cytochrome P450 2C9; inhibition, % at 5 µM; hit rate 20% among 96,000; AID 777; P11712; CYP2C9 Supersomes, luciferin-H conversion, luminescence;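 active = blocking of liver enzyme CYP2C9 beyond about 50% at 5 µM, limit read from the data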
# CYP2C9 activ: increases human cytochrome P450 2C9 activity; P11712; recombinant CYP2C9, luciferin-H conversion, luminescence; hits give high values; factor 1 = untreated enzyme, 0 = blocked; activation factor at 5 µM; hit rate 1.4% among 96,000;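 active = activation factor of 2 or more for CYP2C9 at a 5 µM dose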;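 also: 0 = sulfaphenazole-blocked wells and 1 = vehicle-only wells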
# PLAP activator: human PLAP activation. P05187. purified PLAP enzyme, luminescent substrate read-out; hits give high values. activation fold at 20 µM. hit rate 1.2% among 96,000. AID 696; in the data active = activation fold above about 2
# Target sequence (P05187 whole entry, looked up): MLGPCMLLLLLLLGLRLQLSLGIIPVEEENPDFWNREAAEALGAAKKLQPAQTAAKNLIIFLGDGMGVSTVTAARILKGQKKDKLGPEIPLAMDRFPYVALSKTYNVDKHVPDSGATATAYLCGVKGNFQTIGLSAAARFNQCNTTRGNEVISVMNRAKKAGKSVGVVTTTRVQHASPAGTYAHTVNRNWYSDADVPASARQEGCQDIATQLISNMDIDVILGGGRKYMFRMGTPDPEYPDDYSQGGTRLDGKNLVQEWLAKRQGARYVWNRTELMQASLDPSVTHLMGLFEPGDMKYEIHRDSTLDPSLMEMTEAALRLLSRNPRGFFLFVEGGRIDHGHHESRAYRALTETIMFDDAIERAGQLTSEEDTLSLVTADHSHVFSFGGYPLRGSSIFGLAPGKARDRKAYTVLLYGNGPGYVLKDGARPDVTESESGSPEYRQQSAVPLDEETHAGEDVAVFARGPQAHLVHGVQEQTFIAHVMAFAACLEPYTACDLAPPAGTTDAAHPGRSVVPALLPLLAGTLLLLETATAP
# CYP2C19 inh: human CYP2C19 inhibition; P33261; CYP2C19 Supersomes, luciferin-H EGE luminescence, 30 min; inhibition, % at 5 µM; hit rate 21% among 96,000; AID 778;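 active = CYP2C19 inhibition above a set limit at 5 µM in the primary screen, cut at about 50% in these data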;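 also: plate controls were negative control wells for no effect and 2.5 mM tranylcypromine positive control for full effect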
# CYP2C19 activ: cytochrome P450 2C19 (human) activation. P33261. recombinant CYP2C19, luciferin-H EGE luminescence; hits give high values; 0 = fully inhibited enzyme, 1 = untreated enzyme. activation factor at 5 µM. 96,000 tested, under 10 active. AID 1025;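 active = activation factor of at least 2 at 5 µM in the primary screen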;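 also: 0 = wells with 2.5 mM tranylcypromine and 1 = vehicle-only wells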
# Numbers without * were called inactive. This is a sample that favours compounds with a hit; in the whole collection about 31% have one here.
SMILES,CYP2C9 inh,CYP2C9 activ,PLAP activator,CYP2C19 inh,CYP2C19 activ
CSC1=C(C#N)C(c2cccs2)CC(=O)N1C (stereo unspecified),-1,1,1.1,23,0.8
Cc1ccc(NC(=O)NC2(C(=O)NCc3ccco3)CCCCC2)cc1,54*,0.5,1.3,93*,0.1
COC(=O)C(C)NS(=O)(=O)c1ccc(NC(C)=O)cc1 (stereo unspecified),14,0.9,1,14,0.9
O=C(Nc1nnc(C2CC2)s1)C1Cc2ccccc2CN1S(=O)(=O)c1ccccc1F (stereo unspecified),4,1,1,55*,0.5
COc1cccc(C2CC(c3ccccc3OC)n3nc(N)nc3N2)c1 (stereo unspecified),11,0.9,1.4,63*,0.4
CC(C)C12CN3CC(C(C)C)(CN(C1)C31C(=O)Nc3ccccc31)C2=O (stereo unspecified),-14,1.1,0.9,-16,1.2
CCC(C)NCCOCCOc1ccc(F)cc1 (stereo unspecified),1,1,1,-15,1.1
Cc1ccc(-c2cc(C(F)(F)F)n3ncc(C(=O)N4CCN(C)CC4)c3n2)cc1,6,0.9,1.5,2,1
O=C(C1CCN(S(=O)(=O)c2cccnc2)CC1)N1CCN(c2cccc(Cl)c2)CC1,-13,1.1,1.3,42,0.6
COc1cccc(Nc2nnc(SCC(=O)N(CC(C)C)CC(C)C)s2)c1,37,0.6,0.9,32,0.7
Clc1cccc(Cl)c1CON/C=N/c1ncnc2sccc12,3,1,0.9,16,0.8
COc1ccc(-c2noc(CCCOc3ccccc3)n2)cc1OC,79*,0.2,1.3,90*,0.1
COc1ccc(NC(=O)C2CC(=O)OC2(C)C)cc1 (stereo unspecified),-11,1.1,0.9,10,0.9
CCOC(=O)c1ccc(-n2c(C)nc3ccccc3c2=O)cc1,-2,1,1.3,30,0.7
COC(=O)c1c(-c2ccc(F)cc2)csc1NC(=O)c1ccco1,64*,0.4,1,17,0.8
Cc1ccc(-c2cc(C(=O)NCc3cccs3)no2)cc1,-4,1,0.8,-13,1.1
CCOC(=O)c1cc2sccc2n1CC(=O)Nc1ccc2c(c1)OCCO2,18,0.8,0.9,-6,1.1
COc1ccccc1-n1nnnc1SCC(=O)Nc1cc(C)on1,-14,1.1,0.8,65*,0.3
CC(=O)Nn1cnc2c(c1=O)C1(CCCCC1)Cc1ccccc1-2,32,0.7,1.4,37,0.6
O=C(Nc1ccccc1)O/N=C(\c1ccccc1)c1ccccn1,61*,0.4,1.1,24,0.8
Cc1cc(C)nc(NS(=O)(=O)c2ccc(NC(=O)CCCN3C(=O)c4ccccc4C3=O)cc2)n1,33,0.7,1.4,28,0.7
COc1cccc(C2=CC(c3ccc(N(C)C)cc3)n3ncnc3N2)c1 (stereo unspecified),53*,0.5,1,30,0.7
O=C(NCCCn1ccnc1)c1cc(-c2ccc(Cl)cc2)nc2ccccc12,98*,0,1.2,90*,0.1
COc1ccc(/C=N/NC(=O)CCc2c(C)n[nH]c2C)cc1OC,18,0.8,1.8,0,1
CCOC(=O)C1CCCCN1Cc1ccc(F)cc1 (stereo unspecified),-9,1.1,1.2,66*,0.3
SMILES,CYP2C9 inh,CYP2C9 activ,PLAP activator,CYP2C19 inh,CYP2C19 activ
CC(C)(C)C(=O)NC(NC(=S)Nc1sc2c(c1C#N)CCCC2)C(Cl)(Cl)Cl (stereo unspecified),29,0.7,1,-12,1.1
CCCC(O)(CCN1CCOCC1)c1ccc(Br)cc1 (stereo unspecified),6,0.9,1.4,36,0.6
Fc1cccc(Oc2nc3ccccc3n3cccc23)c1,-10,1.1,1,5,1
O=S(=O)(N1CCOCC1)n1cnc2ccccc21,-4,1,1,25,0.8
Cc1nc2c(C(=O)NCc3ccco3)cnn2c(C)c1Cc1ccc(F)cc1Cl,4,1,1.1,14,0.9
COc1cc(S(=O)(=O)NCc2cccnc2)ccc1F,-27,1.3,1,83*,0.2
CCOC(=O)c1c(N2C(=O)C=CC2=O)sc(C)c1C,19,0.8,1.7,9,0.9
COc1cc(NC(=O)Cn2nnc(-c3ccccc3N)n2)cc(OC)c1,54*,0.5,0.8,40,0.6
CCOc1ccc2nc(NC(=O)C(NS(=O)(=O)c3cccs3)C(C)C)sc2c1 (stereo unspecified),3,1,1.6,0,1
O=C(CCCN1C(=O)c2ccccc2C1=O)N1CCN(c2ccccn2)CC1,37,0.6,1,7,0.9
Cc1nn(Cc2ccc(Cl)c(Cl)c2)c(C)c1NC(=O)c1cc(CC(C)C)on1,82*,0.2,1.1,74*,0.3
O=C(C1CCC(=O)N1Cc1ccccc1Cl)N1CCN(c2ccc(F)cc2)CC1 (stereo unspecified),-1,1,1.2,7,0.9
Cc1onc(-c2ccccc2Cl)c1C(=O)N1CCN=C1SCc1cccnc1,94*,0.1,0.9,97*,0
O=C1OCCC1Sc1nnnn1-c1ccccc1 (stereo unspecified),-5,1,1.1,88*,0.1
COc1ccc(N(C)S(=O)(=O)c2cccc3cccnc23)c(OC)c1,16,0.8,0.9,60*,0.4
CC(C)n1cnc2cc(NCc3ccccn3)ccc21,18,0.8,1.5,2,1
O=C(NO)c1ccc(C(=O)N(C2CCCCC2)C2CCCCC2)cc1,-6,1.1,1.7,-8,1.1
COc1ccc(-c2nc(CS(=O)CC(=O)NCc3cccnc3)c(C)o2)cc1 (stereo unspecified),62*,0.4,1.5,48,0.5
CCOc1ccccc1NC(=O)CN(c1ccc(OC)cc1)S(=O)(=O)c1c(C)noc1C,90*,0.1,1.4,89*,0.1
O=C(COC(=O)c1ccc(S(=O)(=O)NCc2ccco2)cc1)Nc1ccccc1OC(F)F,76*,0.2,1.2,5,1
CCN(Cc1nc2ccccc2c(=O)[nH]1)Cc1nc2cc(OC)c(OC)cc2c(=O)[nH]1,10,0.9,2.2*,16,0.8
Cc1ccccc1NC(=O)Cn1c(C)nc2ccc(NC(=O)C3CC3)cc2c1=O,36,0.6,1,5,0.9
CC(NC(=O)c1ccccc1)c1nc2ccccc2n1Cc1ccccc1F (stereo unspecified),60*,0.4,1.2,48,0.5
